Assay [1] is described as follows: qHTS assay to identify small molecule antagonists of the estrogen related receptor (ERR) signaling pathway from Tox21 library - cell viability counter screen (AID 1224834). Further: nearly all actives have a fitted effect of over 30% in size. Further: potency means the concentration at half of the fitted maximal effect. An outline of the steps: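 Viability readout (CellTiter-Fluor fluorescence, 30 min at 37 C) multiplexed with the ERR assay; cells treated 17.5 h at 37 C with compounds delivered in DMSO.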
(In qHTS, concentration-response curves come from the screen itself.)

For assay [2], the target named is Nuclear receptor subfamily 1 group I member 3 (Homo sapiens) (UniProt Q14994). Put plainly: qHTS assay to identify small molecule antagonists of the constitutive androstane receptor (CAR) signaling pathway (AID 1224838).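 Further: HepG2 cells stably expressing hCAR with CYP2B6 luciferase reporter stimulated by CITCO; on the % scale 0 is the no-effect control and ±100 the full control effect; nearly all actives have a fitted effect of over 40% in size.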 In outline:
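Quantitative HTS in double-stable HepG2-CYP2B6-hCAR cells. After 4 h plating, cells get compound (15 concentrations) and CITCO at 50 nM final, incubate 24 h at 37 C, then ONE-Glo luminescence is read.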

The nature of assay [3]: qHTS assay to identify small molecule antagonists of the estrogen related receptor signaling pathway with the pleiotropic PPARgamma coactivator (PGC) from Tox21 10K library - cell viability counter screen (AID 1224840; active means well fitted cell-killing curve with a large enough effect in the repeat runs, not every such curve was filed as active; further: on the % scale 0 is the no-effect control and ±100 the full control effect; nearly all actives have a fitted effect of over 40% in size). An outline of the steps: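 Compounds in DMSO, alongside positive and negative controls, were pinned onto PGC/ERR cells (2,000 per well). Exposure lasted 17.5 hours at 37 C, followed by a 30-minute CellTiter-Fluor incubation and fluorescence reading.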

A short description of assay [4]: qHTS assay to identify small molecule agonists of the estrogen related receptor signaling pathway with the pleiotropic PPARgamma coactivator (PGC) from Tox21 10K library (AID 1224842). Further: nearly all actives have a fitted effect of over 15% in size. Further: potency means the concentration at half of the fitted maximal effect. On activation: on the % scale 0 is the no-effect control and ±100 the full control effect. An outline of the steps: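 PGC/ERR reporter cell line, 2,000 cells per well, incubated 6 h at 37 C before 23 nL compound in DMSO was added. After 18 h at 37 C, One-Glo luminescence read following 30 min at room temperature.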

The target of assay [5] is Thyrotropin receptor (Homo sapiens) (UniProt P16473). Briefly: qHTS assay to identify small molecule agonists of the thyroid stimulating hormone receptor (TSHR) signaling pathway (AID 1224843; calls by dose curve; further: on the % scale 0 is the no-effect control and ±100 the full control effect; nearly all actives have a fitted effect of over 45% in size). An outline of the steps:
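Steps: seed 800 TSHR-HEK293 cells per well; add test compound and hold 30 min at ambient temperature; dispense cAMP-d2 then anti-cAMP cryptate; incubate 1 h at ambient; measure fluorescence intensity.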

Assay [6] is described as follows: qHTS assay to identify small molecule agonists of the hypoxia (HIF-1) signaling pathway - cell viability counter screen (AID 1224844; calls by dose curve; further: nearly all actives have a fitted effect of over 50% in size; further: potency means the concentration at half of the fitted maximal effect). In outline: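 Luminescent ATP content (CellTiter-Glo, 30 min, room temperature) served as the viability measure in HRE-bla ME-180 cells exposed to compounds for 17 hrs in low-serum medium (0.5% dialyzed FBS).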
Assay [7] can be described thus: qHTS assay to identify small molecule agonists of H2AX (AID 1224845; active means well fitted activation curve with a large enough effect in the signal ratio in the repeat runs, not every such curve was filed as active; the % refers to the signal ratio; further: on the % scale 0 is the no-effect control and ±100 the full control effect). An outline of the steps: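 Wild-type CHO-K1 cells, plated overnight, exposed 3hr at 37C to 15 concentrations (0.76% DMSO final). Lysed, then HTRF anti-pH2AX (S139) cryptate and anti-H2AX-d2 antibodies, 24 hr room temperature; 665/620 nm emission read.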
Assay [8] can be described thus: qHTS assay to identify small molecule agonists of the estrogen related receptor (ERR) signaling pathway from Tox21 library (AID 1224849; calls by dose curve; further: on the % scale 0 is the no-effect control and ±100 the full control effect; nearly all actives have a fitted effect of over 15% in size). The conditions noted are these: ERR reporter cell line, ONE-Glo luciferase, 18 h. An outline of the steps:
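We plated ERR reporter cells, waited 6 h, added compounds in DMSO by pin tool and incubated them 18 h at 37 C. ONE-Glo was then added and luminescence read after 30 min.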

Assay [9] in a line: qHTS RealTime-Glo MT Cell Viability Assay in HepG2 cells - 24 hour (AID 1224867). Further: nearly all actives have a fitted effect of over 50% in size. Further: potency means the concentration at half of the fitted maximal effect. An outline of the steps: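 Viability was tracked continuously by NanoLuc luminescence from prosubstrate reduced by living HepG2 cells, at successive time points over 40 h of compound exposure. Cells with reagent were preincubated 5 h at 37 °C before compound addition.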
Assay [10] is described as follows: qHTS RealTime-Glo MT Cell Viability Assay in HEK293 cells - 32 hour (AID 1224868). Further: nearly all actives have a fitted effect of over 50% in size. Further: potency means the concentration at half of the fitted maximal effect. An outline of the steps:
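Viability tracked continuously by luminescence as live cells reduce a prosubstrate for NanoLuc; HEK293 cells preincubated 5 h, compound-treated at 37 C, and read at 0, 8, 16, 24, 32 and 40 h.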

Assay [11] is described as follows: A CellTox Green Cytotoxicity Assay to monitor cytotoxicity in HEK293 cells - 0 hour (AID 1224869). Further: nearly all actives have a fitted effect of over 50% in size. Further: potency means the concentration at half of the fitted maximal effect. On Cytotoxicity: on the % scale 0 is the no-effect control and ±100 the full control effect. An outline of the steps: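 Each value comes from one timepoint of a single continuous run in which HEK293 cells with CellTox Green were exposed to compound for up to 40 h at 37 C, dye fluorescence rising with cell death.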
Assay [12] in a line: qHTS RealTime-Glo MT Cell Viability Assay in HepG2 cells - 40 hour (AID 1224870). Further: nearly all actives have a fitted effect of over 50% in size. Further: potency means the concentration at half of the fitted maximal effect. An outline of the steps:
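HepG2 cells (600/well) mixed with RealTime-Glo MT reagent, settled 5 h at 37 C/5% CO2 before compound addition. Nonlytic NanoLuc luminescence from viable-cell prosubstrate reduction read repeatedly during 40 h treatment at 37 C.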

Assay [13] is described as follows: qHTS assay to identify small molecule agonists of the constitutive androstane receptor (CAR) signaling pathway - cell viability counter screen (AID 1224836). Further: on the % scale 0 is the no-effect control and ±100 the full control effect; nearly all actives have a fitted effect of over 45% in size. An outline of the steps: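 HepG2 cells stably carrying hCAR and a CYP2B6-2.2kb reporter; 15-concentration compounds plus PK11195 (final 0.75 uM), 23 hr at 37 C/5% CO2. Viability read by CellTiter-Fluor fluorescence.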

Assay [14] can be described thus: qHTS assay to identify small molecule antagonists of the constitutive androstane receptor (CAR) signaling pathway - cell viability counter screen (AID 1224837). Further: on the % scale 0 is the no-effect control and ±100 the full control effect; nearly all actives have a fitted effect of over 45% in size. An outline of the steps: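 Fluorescence from CellTiter-Fluor served as the viability signal. Human hepatoma HepG2 cells stably bearing hCAR and CYP2B6-2.2kb received compound plus CITCO (50 nM final) for 23 hr.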

Assay [15] in a line: qHTS assay to identify small molecule agonists of the hypoxia (HIF-1) signaling pathway (AID 1224846; active means well fitted activation curve with a large enough effect in the signal ratio in the repeat runs, not every such curve was filed as active; the % refers to the signal ratio; further: on the % scale 0 is the no-effect control and ±100 the full control effect). An outline of the steps:
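Measured by blue/green FRET after loading CCF4-AM: beta-lactamase expressed from a hypoxia response element in ME-180 cells. Test agents were delivered in DMSO and left 17 hrs; cells had been plated 5 hrs earlier in low-serum (0.5% dialyzed FBS) medium.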

Assay [16] in a line: qHTS assay to identify small molecule agonists of H2AX - cell viability counter screen (AID 1224847; calls by dose curve; further: nearly all actives have a fitted effect of over 30% in size; further: potency means the concentration at half of the fitted maximal effect). In outline: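 CHO-K1 cells plated overnight at 37C, then exposed 3 h at 37C to compounds at 15 concentrations (0.76% DMSO final). Viability by CellTiter-Glo luminescence after 30 min at room temperature.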
The target of assay [17] is Luciferin 4-monooxygenase (Photinus pyralis) (UniProt P08659). Briefly: qHTS assay to identify small molecule inhibitors of firefly luciferase (AID 1224835). Further: potency means the concentration at half of the fitted maximal effect; nearly all actives have a fitted effect of over 25% in size. In outline: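 Biochemical qHTS: compounds run as interplate titrations against purified firefly enzyme, with D-luciferin and ATP each at its KM concentration. Light output recorded by CCD imaging.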
The target in assay [18] is Nuclear receptor subfamily 1 group I member 3 (Homo sapiens) (UniProt Q14994). Briefly: qHTS assay to identify small molecule agonists of the constitutive androstane receptor (CAR) signaling pathway (AID 1224839). Further: nearly all actives have a fitted effect of over 15% in size. Further: potency means the concentration at half of the fitted maximal effect. In outline:
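HepG2 cells stably co-transfected with hCAR and a CYP2B6-2.2kb luciferase reporter; compounds at 15 concentrations with 0.75 uM PK11195 present. After 24 hr at 37 C, luciferase read by ONE-Glo luminescence.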

Assay [19] can be described thus: qHTS assay to identify small molecule antagonists of the estrogen related receptor signaling pathway with the pleiotropic PPARgamma coactivator (PGC) from Tox21 10K library (AID 1224841; call rule not given here). An outline of the steps:
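Compound exposure ran 18 hours at 37 C in PGC/ERR cells (2,000/well) that had first rested 6 hours in a 37 C/5% CO2 incubator. Luciferase activity was then detected with One-Glo after a 30-minute room-temperature step.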

The nature of assay [20]: qHTS assay to identify small molecule antagonists of the estrogen related receptor (ERR) signaling pathway from Tox21 library (AID 1224848). Further: nearly all actives have a fitted effect of over 50% in size. Further: potency means the concentration at half of the fitted maximal effect. An outline of the steps:
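Luminescent reporter read-out (ONE-Glo) from NTP's ERR cell line after 18 h treatment at 37 C with DMSO-dissolved Tox21 compounds; cells pre-plated 6 h beforehand at 2,000 per well.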

Values joined by “and” are separate entries in the source; they are usually repeats but may differ in a detail not shown here. Equal entries are not always repeated. Records with an inconclusive call do not appear. Some compounds were tested as several samples or in several runs, with calls that do not always agree. Active and inactive are the calls of the source. Unless noted, the call rests on the fitted dose curve; in most records, active means well fitted curve in the direction sought with a large enough effect in the repeat runs; inconclusive means weak or mixed curves; inactive means no such curve, though single readings can be large; an effect the other way counts as inactive or inconclusive.

Sequence of Nuclear receptor subfamily 1 group I member 3 (Homo sapiens) (Q14994 whole entry, looked up): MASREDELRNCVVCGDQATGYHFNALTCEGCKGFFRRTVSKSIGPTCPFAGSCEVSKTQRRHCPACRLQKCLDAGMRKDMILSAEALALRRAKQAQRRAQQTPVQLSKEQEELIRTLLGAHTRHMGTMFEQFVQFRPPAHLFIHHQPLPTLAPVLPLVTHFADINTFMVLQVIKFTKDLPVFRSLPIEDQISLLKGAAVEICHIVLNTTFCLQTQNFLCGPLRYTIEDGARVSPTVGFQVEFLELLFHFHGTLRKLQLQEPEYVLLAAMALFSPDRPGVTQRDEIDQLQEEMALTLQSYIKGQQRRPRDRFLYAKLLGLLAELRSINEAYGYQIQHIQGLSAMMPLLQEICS
Sequence of Thyrotropin receptor (Homo sapiens) (P16473 whole entry, looked up): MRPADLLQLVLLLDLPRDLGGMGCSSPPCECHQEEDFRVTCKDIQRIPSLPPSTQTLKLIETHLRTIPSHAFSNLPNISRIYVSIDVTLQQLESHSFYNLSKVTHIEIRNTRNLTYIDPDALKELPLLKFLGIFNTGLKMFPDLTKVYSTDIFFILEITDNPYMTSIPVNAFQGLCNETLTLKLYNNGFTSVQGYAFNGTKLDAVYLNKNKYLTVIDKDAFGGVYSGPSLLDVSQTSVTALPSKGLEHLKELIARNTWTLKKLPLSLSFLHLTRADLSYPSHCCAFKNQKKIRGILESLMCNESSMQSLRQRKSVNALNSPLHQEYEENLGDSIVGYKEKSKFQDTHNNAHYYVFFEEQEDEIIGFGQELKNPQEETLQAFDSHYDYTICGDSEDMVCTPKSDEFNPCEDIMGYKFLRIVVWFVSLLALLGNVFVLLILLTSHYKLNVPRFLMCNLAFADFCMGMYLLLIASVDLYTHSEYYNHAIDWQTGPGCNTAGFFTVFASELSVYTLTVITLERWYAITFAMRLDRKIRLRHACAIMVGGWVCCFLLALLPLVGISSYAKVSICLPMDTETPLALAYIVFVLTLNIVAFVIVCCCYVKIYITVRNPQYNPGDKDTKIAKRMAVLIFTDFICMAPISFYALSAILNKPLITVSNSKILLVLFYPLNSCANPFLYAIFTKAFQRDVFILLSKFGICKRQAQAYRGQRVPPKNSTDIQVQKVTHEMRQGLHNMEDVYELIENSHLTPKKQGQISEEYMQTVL
Sequence of Luciferin 4-monooxygenase (Photinus pyralis) (P08659 whole entry, looked up): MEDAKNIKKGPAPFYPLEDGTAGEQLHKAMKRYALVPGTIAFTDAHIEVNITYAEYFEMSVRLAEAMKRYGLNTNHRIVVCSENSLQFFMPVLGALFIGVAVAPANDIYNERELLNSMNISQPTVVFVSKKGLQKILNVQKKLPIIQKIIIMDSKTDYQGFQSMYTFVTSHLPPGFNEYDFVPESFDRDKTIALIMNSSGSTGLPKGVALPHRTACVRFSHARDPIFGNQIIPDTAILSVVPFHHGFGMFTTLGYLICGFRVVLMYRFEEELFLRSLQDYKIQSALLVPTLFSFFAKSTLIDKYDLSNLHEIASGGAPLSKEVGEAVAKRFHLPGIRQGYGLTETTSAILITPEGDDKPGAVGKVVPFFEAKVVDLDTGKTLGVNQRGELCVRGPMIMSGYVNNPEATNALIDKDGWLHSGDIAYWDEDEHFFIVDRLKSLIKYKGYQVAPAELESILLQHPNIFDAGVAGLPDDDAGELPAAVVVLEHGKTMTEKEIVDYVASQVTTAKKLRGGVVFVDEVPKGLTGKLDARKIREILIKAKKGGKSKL

As for `C=CCN1C[C@H](C)N([C@H](c2ccc(C(=O)N(CC)CC)cc2)c2cccc(OC)c2)C[C@H]1C`, the Potency result in assay [1], in [2], in assay [3], in assay [4], in assay [5] and in assay [6] was “inactive” in each case. In addition, the Potency result in assay [7], in assay [9], in assay [11] and in assay [12] was “inactive” in each case. The activity change, positive = activation in assay [8] (at 42.5 µM (top of the series)) is -5.94% (inactive). In addition, the Potency in assay [10] was 19 µM (active).
For `O=C(O)c1cc(Cl)ccc1Cl`, the Potency entry in [1], in assay [13], in assay [14], in assay [3], in [6] and in assay [7] was “inactive” in each case. Also, the Potency result in assay [16], in assay [10], in [11] and in [12] was “inactive” in each case. Moreover, in [15], the result was inactive.
For `C=CC(C)(CCC=C(C)C)OC(=O)c1ccccc1N` (stereo not given), the Potency result in [1], in [13], in assay [2], in assay [3], in assay [5] and in [6] was “inactive” throughout. In addition, the Potency entry in [7], in assay [16], in [9], in assay [10] and in assay [12] was “inactive” throughout. In addition, the result in assay [15] was inactive.
As to `Nc1ccccc1C(=O)OCCc1ccccc1`, the Potency in assay [17] is 897 nM (active) and 796 nM (active); in [18], 54.7 µM (active) and 27.3 µM (active); in assay [4], 1.09 µM (active) and 1.37 µM (active); in assay [16], 101 µM (active) and 89.8 µM (active); in assay [10] it was 24.5 µM (active); in assay [11], “inactive and 43.6 µM (active)”. Further, the Potency entry in [14], in [2], in [19], in assay [6], in assay [7] and in assay [20] was “inactive” in each case. Moreover, the Potency entry in [9] and in [12] was “inactive” throughout. In [15], the outcome was inactive. The activity change, positive = activation in [8] (at 92.4 µM (top of the series)) is 18.1% (active) and 10.8% (active).
Turning to `CCCN(CCC)C(=O)Cc1c(-c2ccc(Cl)cc2)nc2ccc(Cl)cn12`, the Potency entry in assay [13], in assay [2], in [3], in assay [5], in [6] and in assay [7] was “inactive” in each case. Besides, the Potency result in assay [16], in assay [11] and in assay [12] was “inactive” in each case. The compound was called inactive in assay [15]. Also, the Potency in [10] was 5.35 µM (active).
As to `CCCCCCCCCCCC[N+](C)(C)CCOc1ccccc1`, the Potency was 61.1 µM (active) and 26.6 µM (active) in assay [1]; 24.6 µM (active) and inactive in [6]; 89.8 µM (active) and 49.2 µM (active) in [16]; 19.3 µM (active) and 21.1 µM (active) in assay [20]; 21.9 µM (active) and 9.52 µM (active) in assay [9]; 7.76 µM (active) and 9.52 µM (active) in assay [10]. In [12], the Potency is 19.5 µM (active) and 6.01 µM (active). Besides, the Potency entry in assay [2], in [18], in assay [4] and in [11] was “inactive” throughout. For the same compound, the activity change, positive = activation in assay [8] (at 42.5 µM (top of the series)) was -65.5% (inactive); in assay [8] (at 92.4 µM (top of the series)), -76.3% (inactive).

The values above are taken from PubChem BioAssay (Tox21).
